# Data as given in ChEMBL document CHEMBL1157539, “Thousands of chemical starting points for antimalarial lead identification” (Nature, 2010).
# Test system: HepG2
# Test: GSK_TCMDC: Percent inhibition of human HepG2 cell line. Test compounds present at 10uM.
# Format: functional
row,Compound,Inhibition
1,Cc1cc(NCCc2ccccc2)nc(NC(=N)Nc2cccc(Cl)c2)n1,24%
2,O=C(O)C(F)(F)F.O=C1CCCN1CCCNCc1ccc(-c2ccc(-c3nc4cc(C(F)(F)F)ccc4[nH]3)cc2)cc1,10%
3,COc1ccc(N2CCN(CCCCNC(=O)c3ccc(/C=C/c4ccc(Cl)c(Cl)c4)cc3)CC2)c(OC)c1,51%
4,O=C(Nc1ccc(Cl)cc1)c1ccc(CN2CCCN(Cc3cccc(Cl)c3)CC2)cc1.O=C(O)C(F)(F)F,53%
5,Cc1c(Cl)ccc2c(C(=O)Nc3ccncc3)cc(-c3cccnc3)nc12,16%
6,Cc1cccc2nc(-c3ccc(-c4ccc(NC(=O)NCc5cccc(F)c5)cc4)s3)[nH]c12,70%
7,COC(=O)c1cccc(CNCc2ccc(-c3ccc(-c4nc5cccc(C)c5[nH]4)cc3)cc2)c1.O=C(O)C(F)(F)F,17%
8,Cc1cc(CN2CCCN(c3ccc4c(c3)CCN(Cc3ccc(-c5ncc[nH]5)cc3)CC4)CC2)n(C)n1,5%
9,CCOc1ccc(S(=O)(=O)N(C)c2ccc(OCC(=O)Nc3nccs3)cc2)cc1,8%
10,O=C(Nc1ccccc1O)C1CCN(c2ncnc3cc(-c4ccc(F)cc4)sc23)CC1,10%
11,Clc1ccc(OCc2ccccc2)c(-c2nc(-c3nc4ncc(Br)cc4[nH]3)cs2)c1,0%
12,CC(C)(C)CNCC(C)(C)c1nc(-c2ccc(Cl)c(O)c2)c(-c2ccncc2)[nH]1.Cl,42%
13,CCCCN1Cc2c(n(CC(=O)Nc3ccccc3)c3cc(-c4ccccc4)nn3c2=O)C1=O,1%
14,CCCN(CCC)C(=S)N/N=C1/C(=O)Nc2ccccc21,28%
15,O=C(NC(c1ccccc1)c1ccccc1)C(c1cc2ccccc2o1)N1CCN(C(c2ccccc2)c2ccccc2)CC1 (centres undefined),0%
16,O=C(Nc1ccc(Cl)cc1)Nc1cccc(-c2ccc(-c3nc4ccccc4[nH]3)cc2)c1,19%
17,Br.CC(=O)CSC(C=Cc1ccc(N(C)C)cc1)=Nc1ccccc1,38%
18,Cc1ccc(Cn2nc(N3CCNCC3)ccc2=O)cc1NC(=O)Nc1ccc(-c2ccccc2)cc1.O=C(O)C(F)(F)F,46%
19,COc1ccc(C2CC(c3cccs3)=NN2C(=O)COc2cccc3c2CCCC3O)cc1OC (centres undefined),5%
20,CCCCn1c(Sc2ccc(C#N)c([N+](=O)[O-])c2)nnc1-c1cccc(Cl)c1,30%

row,Compound,Inhibition
1,CC(C)NCc1ccc(-c2ccc(-c3nc4cc(C(F)(F)F)ccc4[nH]3)cc2)cc1.O=C(O)C(F)(F)F,16%
2,C=CCOC(=O)N1CCC(CNCc2cccc(-c3ccc(-c4nc5cc(C(F)(F)F)ccc5[nH]4)cc3)c2)C1.O=C(O)C(F)(F)F (centres undefined),28%
3,CC12CN3CC(C)(CN(C1)C3c1cc(Br)ccc1O)C2O (centres undefined),5%
4,N#CCCN1CCN(Cc2cccc(-c3ccc(-c4nc5cc(F)ccc5[nH]4)cc3)c2)CC1.O=C(O)C(F)(F)F,18%
5,CCNc1cc(C(=O)N[C@@H](Cc2ccccc2)[C@H](O)CNC2(CC)CC2)cc(N2CCCCS2(=O)=O)c1.Cl,59%
6,Cc1ccc(-c2nnc(Nc3ccc(OCC(N)=O)cc3)c3ccccc23)cc1S(=O)(=O)NCC1CCCO1 (centres undefined),0%
7,O=C(NC1CCN(CCCc2ccccc2)CC1)c1ccc(-c2cccc(C(F)(F)F)c2)s1.O=C(O)C(F)(F)F,93%
8,O=[N+]([O-])c1cccc(/C=N/Nc2ccnc3ccc(C(F)(F)F)cc23)c1,0%
9,CCCCCCc1cc(Oc2c(I)cc(C[C@H](N)C(=O)O)cc2I)ccc1O,0%
10,CN(c1ccc2c(c1)nc(Nc1ccc(Cl)cc1)n2C)c1ccnc(Nc2ccc(CS(C)(=O)=O)cc2)n1.Cl,91%
11,COc1ccc(-c2ccc(NC(=O)c3cccc(C#N)c3)cc2)cc1CN1CCCN(C)CC1.O=C(O)C(F)(F)F,26%
12,Clc1cc(Nc2ccnc3ccc(Br)cc23)ccc1Oc1ccc(Cl)c2ccccc12,6%
13,O=C(/C=C/c1ccc(Cl)c(Cl)c1)NCCCCCN1CCC(NC(=O)Nc2ccc(OC(F)F)cc2)CC1,33%
14,CC(ON1C(N)=NC(N)=NC1(C)C)c1ccccc1 (centres undefined),65%
15,C[C@@H](C(=O)N1CCOCC1)N1CC[C@H](NS(=O)(=O)c2ccc3ccnc(N)c3c2)C1=O.O=CO,0%
16,Cc1cc(Nc2cccc(C(F)(F)F)c2)nc(Nc2cccc(C(F)(F)F)c2)n1,0%
17,CCN(CC)CCN(Cc1ccc(-c2ccc(C(F)(F)F)cc2)cc1)C(=O)Cn1c(CCc2cc(F)c(F)c(F)c2)nc(=O)c2ccccc21.O=C(O)C(O)C(O)C(=O)O,31%
18,O=C(CC1NC(=O)c2ccccc21)Nc1ccc(-c2ccc(-c3nc4cc(C(F)(F)F)ccc4[nH]3)cc2)cc1 (centres undefined),39%
19,COc1ccc2nccc([C@@H](O)CN3CCC(NC(=O)C(c4cc5ccccc5o4)N4CCN(C(c5ccccc5)c5ccccc5)CC4)CC3)c2c1 (some centres undefined),18%
